# Bioassay records deposited in PubChem BioAssay by National Center for Advancing Translational Sciences (NCATS).
# Tau fil binding: binders of human tau filaments; recombinant tau filaments, thioflavin S fluorescence, 15 h; filaments grown with octadecylsulfate alongside compound; Potency, µM (series often up to 57.1 µM); 71,000 tested, 2% active; AID 596;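 note: actives lower thioflavin S fluorescence by blocking filaments or displacing dye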
#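 Assay mix: 1 uM His-tagged tau, 30 uM sodium octadecylsulfate, thioflavine S dye in HEPES/NaCl/DTT buffer. Compound is added prior to the inducer. Fluorescence after 15 h at 37 C.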
# PK Bst: modulators of Bacillus stearothermophilus pyruvate kinase. purified pyruvate kinase, luminescence ATP production; ribose 5-phosphate activator present at AC10. Potency, µM. AID 361. 51,000 tested, 1.2% active; in the data active = potency below about 11 µM; inconclusive = mostly about 12 µM to 25 µM;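 the screen sought inhibitors and activators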
# ERK AVP block: vasopressin-driven ERK pathway inhibition; HEK293-V1b, vasopressin-stimulated pERK AlphaScreen; Potency, µM (doses to about 57.5 µM), most hits filed as inhibitors; 72,000 tested, 0.99% active; AID 995; note: nearly all actives have a fitted effect of over 55% in size
#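 Overnight-seeded V1b-HEK293 cells in 1% FBS got compound, then vasopressin (25 nM final, 5 min, 37C), then lysis buffer. AlphaScreen detection of phospho-ERK; activity normalized to basal and full-stimulation controls.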
# TSHR ag: TSH receptor (human) agonism | P16473 | HEK293-CNG-TSHR cells (CNG channel as cAMP sensor), membrane potential dye, cAMP | Potency, µM (titrated, usually from 57.1 µM), hits mostly activators | 73,000 tested, 0.48% active | AID 926; active = well fitted activation curve with a large enough effect in the main read-out, with a control signal flat, not every such curve was filed as active; inconclusive = small, poorly fitted or top-dose-only effect, or a change in a side signal; inactive = no such curve, though single readings can be large or run the other way; reference of the percent scale not stated here;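 note: the control signal comes from parental cells without the receptor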
#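 HEK 293 cells stably expressing TSHR and a modified CNG channel, with CNG-only parental cells as counterscreen, were preloaded 60 min at room temperature with membrane potential dye containing 100 uM RO 20-1724. Compound exposure was 30 min, and depolarization was read as fluorescence at 590 nm.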
# Luciferase inh: blocks Photinus pyralis firefly luciferase activity; Potency, µM (highest dose often 57.1 µM), most hits filed as inhibitors; AID 411; purified firefly luciferase, luminescence, 8 min; 72,000 tested, 2.2% active; note: nearly all actives have a fitted effect of over 40% in size
# Target sequence (P08659 whole entry, looked up): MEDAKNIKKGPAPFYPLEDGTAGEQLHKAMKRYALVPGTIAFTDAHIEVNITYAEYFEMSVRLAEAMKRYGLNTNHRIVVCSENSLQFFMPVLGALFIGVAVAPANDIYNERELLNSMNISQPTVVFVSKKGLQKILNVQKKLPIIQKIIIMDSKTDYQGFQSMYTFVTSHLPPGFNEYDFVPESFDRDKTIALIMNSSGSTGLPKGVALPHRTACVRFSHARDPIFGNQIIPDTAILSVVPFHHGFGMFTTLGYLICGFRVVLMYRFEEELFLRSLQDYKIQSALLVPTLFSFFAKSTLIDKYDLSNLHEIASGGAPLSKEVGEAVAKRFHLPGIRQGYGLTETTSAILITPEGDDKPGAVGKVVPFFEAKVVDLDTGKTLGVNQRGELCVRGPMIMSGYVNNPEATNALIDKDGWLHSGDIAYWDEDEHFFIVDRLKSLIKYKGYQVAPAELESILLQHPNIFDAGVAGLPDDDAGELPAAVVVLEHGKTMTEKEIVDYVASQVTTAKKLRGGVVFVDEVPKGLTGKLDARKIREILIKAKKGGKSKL
#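 Compounds were tested as concentration series (qHTS) against purified P. pyralis luciferase with luciferin and 10 uM ATP in 50 mM imidazole pH 7.2, 50 mM KCl, 7 mM MgCl2, 0.01% Tween 20, 0.05% BSA. Luminescence was read after 8 min at ambient temperature.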
# HEK293 cAMP ctrl: counter-screen for TSHR agonists: cAMP increase in parental HEK293. 73,000 tested, 2.5% active. AID 938. Potency, µM (titrated, usually from 57.1 µM), hits mostly activators. parental HEK293 CNG cAMP sensor, membrane potential fluorescence; note: nearly all actives have a fitted effect of over 55% in size
#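 Parental HEK 293 cells stably expressing a cAMP-gated CNG channel were loaded with membrane potential dye containing 100 uM RO 20-1724 for 60 min. Compound added for 30 min; depolarization read as fluorescence intensity at 590 nm.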
# A number is an active result; n = inactive; u = inconclusive; x = no result given; [ ] = another dose, or the depositor's remark. Only some compounds are listed: those with a hit (about 7.2% of all), similar ones and a draw of the others. Unless noted, calls come from the whole dose curve; as a rule, active = well fitted curve in the direction sought with a large enough effect; inconclusive = small, poorly fitted or top-dose-only effect, or another doubt; inactive = no such curve, though single readings can be large; an effect the other way counts as inactive or inconclusive.
SMILES,Tau fil binding,PK Bst,ERK AVP block,TSHR ag,Luciferase inh,HEK293 cAMP ctrl
COC(=O)c1c(N)n(-c2cc(OC)cc(OC)c2)c2nc3ccccc3nc12,7.9µM,n,n,n,n,n
Cc1ccsc1C(=O)OCc1csc(-c2ccccc2)n1,n,7.1,n,u,7.9µM,u
CCOC(=O)N1CCC(Nc2c(Nc3ccc(C)c(C)c3)c(=O)c2=O)CC1,20µM,n,n,n[11.4 µM],n,n
CS(=O)(=O)N1CCC2(CC1)CN(C(=O)Nc1ccccc1)C2,n,x,n,n,n[11.4 µM],n
CNC(=O)CCc1nc(-c2ccc(C(C)(C)C)cc2)no1,n,u,n,n,12.6µM,n
COc1cccc(-c2n[nH]c(=S)n2Cc2ccco2)c1OC,n,n,n,n,n,n
Cn1cccc1C(=O)N1CCC[C@@]2(CCN(Cc3cc(C(F)(F)F)cc(C(F)(F)F)c3)C2)C1,n,x,n,u,n[11.4 µM],12.6µM
CCc1c2c(nc3cccc(SC)c13)COC2,n,x,u,u,x,u
O=C(OCc1nc2ccccc2s1)c1cccs1,n,x,n,n,10µM,n
CC1CCCCN1C(=O)Cn1c(=O)n(C2CCCCC2)c(=O)c2ccccc21 (stereo not given),n,n,n,15.8µM,n,n
Cc1ccc2c(c1)N(CC(=O)N1CCN(c3nc4ccccc4s3)CC1)C(=O)C(C)O2 (stereo not given),n,n,u,u,n,6.31µM
CCCOC(=O)c1ccc(Oc2cn[nH]c2-c2ccc(OC)cc2O)cc1,12.6µM,n,n,n,n,n
Nc1nc(-c2cccs2)cs1,n[11.4 µM],x,n[11.5 µM],n[11.4 µM],n[11.4 µM],n[11.4 µM]
Cc1ccc(-n2nnc3c(=O)n(CC(=O)OCc4ccccc4)cnc32)cc1,n,x,x,u,n,25µM
CCN(CC)Cc1cc(Nc2ccnc3cc(Cl)ccc23)ccc1O,3.2µM,x,n,n,n,n
O=C(CN1C(=O)COc2ccccc21)N(Cc1cccnc1)Cc1ccccc1F,n,n,n,u,n,10µM
c1ccc(-c2cnc(CSc3ncnc4sccc34)o2)cc1,n,n,32µM,u,n,16µM
CCCSC1=N/C(=C\C=C\c2ccco2)C(=O)S1,2µM,x,n,n,n,n
N#Cc1c(-c2ccco2)c2c([nH]c1=S)CCCC2,32µM,x,u,n,n,n
CN(Cc1ccccc1)C(=O)N[C@@H](Cc1ccccc1)C(=O)O,n,n,n,n,n,n
CCn1c2ccccc2c2cc(Nc3cc(C)nc4ncnn34)ccc21,n,x,25µM,x,n,n
COc1cc(C(=O)N(CCc2ccccc2)C2CC3CCC(C2)N3C)cc(OC)c1OC (stereo not given),n,n,n,n[11.4 µM],n,n
CCCn1c(-c2ccc(F)cc2)nc2c(NCC3CCN(C)CC3)nc(C)nc21,n,x,n,u,x,u
CN(C)c1ccc(-c2nccc(NCCN3CCOCC3)n2)cc1,n,x,n,n,n[2.29 µM],n
N#CCCn1c(=O)c(CCc2ccccc2)nc2cnc(Oc3cccc(Cl)c3)nc21,n,x,n,u,n[11.4 µM],5µM
SMILES,Tau fil binding,PK Bst,ERK AVP block,TSHR ag,Luciferase inh,HEK293 cAMP ctrl
O=C(Nc1ccc(SC(F)F)cc1)c1ccc2nccnc2c1,13µM,x,25µM,n,u,n
C=C1C[C@@]23C[C@]1(O)CC[C@@H]2[C@]12C=C[C@@H](O)[C@@](C)(C(=O)O1)[C@@H]2[C@@H]3C(=O)O,u,x,x,n,n[11.4 µM],n
N#Cc1cc2ccccc2nc1SCC(=O)Nc1ccc(S(=O)(=O)N2CCCC2)cc1,16µM,n,n,u,n,u
CC(=O)NCCNc1nc(-c2cccc(C#N)c2)nc2ccccc12,n,x,n,n,n[2.29 µM],n
C=C1C[C@@]23C[C@@]1(O)CCC2[C@@]12C=CC(O)[C@](C)(C(=O)O1)C2C3C(=O)O (stereo not given in full),x,x,n,x,x,x
CC(C)=NOCc1cccc(-c2cc(-c3ccccc3)no2)c1,x,x,n[11.5 µM],u,n[11.4 µM],u
c1ccc(-c2cccc(N3CCC4(CCNCC4)CC3)c2)cc1,u,x,n,u,n[11.4 µM],n
Cc1cc(-c2nnco2)c(C)n1-c1ccccc1,n,x,n,u,13µM,20µM
CCOc1ccc(-c2[nH]ncc2Oc2ccccc2OC)c(O)c1,u,n,n,n,n,n
CC(=O)S[C@@H]1CC2=CC(=O)CC[C@@]2(C)[C@H]2CC[C@]3(C)[C@H](CC[C@@]34CCC(=O)O4)[C@H]12,n,x,n,n,n,n
O=C(Nc1ccc(Nc2ccccc2)cc1)c1ccc(Br)o1,15.8µM,x,u,u,n,n
COc1cc2[nH]c3c(N4CCN(c5ccccn5)CC4)ncnc3c2cc1OC,n,x,25µM,n,n,n
O=C(Nc1c2c(nn1-c1ccc(Cl)cc1)CS(=O)(=O)C2)c1ccc2c(c1)OCO2,n,n,n,u,n,25µM
COc1ccc(-c2nnc(N(C)C(=O)c3cccnc3)s2)cc1,n,x,n,n,6.31µM,n
CC1=NN(C(=O)c2ccncc2)C(=O)[C@@H]1N=Nc1ccc2ccccc2c1,1.58µM,x,n[11.5 µM],n[11.4 µM],n[11.4 µM],n[11.4 µM]
O=c1c2ccccc2nc2sc3ccccc3n12,n,6.8,n,n,n,n
CCCC(=O)Nc1sc2c(c1C#N)CCCC2,x,n,x,x,n,x
CCOC(=O)c1c(C)oc2ccc(O)c(CN3CCCCC3)c12,n,n,n,u,n,16µM
Cc1cc(O)c(-c2cc(C(=O)Nc3ccc(S(=O)(=O)N4CCOCC4)cc3)[nH]n2)cc1C,n,n,25µM,n,n,n
O=C(c1ccco1)N1CCC2(CCCN(c3cccc(-c4ccccc4)c3)C2)CC1,n,x,n,n,n[11.4 µM],n
Cc1cccc(OCC(=O)Nc2cc(C)ccc2O)c1,n,n,u,n,n,n
CCCCN(C(=O)c1ccc(Cl)cc1)C1CC2CCC(C1)N2C (stereo not given),15.8µM,x,n,n,n,n
Cc1cc2oc3c(c(=O)c2cc1C)C(c1ccc(C(C)C)cc1)N(CCCN1CCOCC1)C3=O (stereo not given),3.98µM,x,x,n,n,n
Cc1cccc(OCC(=O)Nc2ccc3c(c2)OCCO3)c1,n,n,n,n,13µM,n
O=C(O)Cn1c(=O)oc2cc(S(=O)(=O)NC3CCCCC3)ccc21,n,x,x,n,n,n
COc1cccc(-n2ccnc2SCC(=O)Nc2ccccc2)c1,n,n,n,n[11.4 µM],n,n
Cc1noc(C)c1-c1nc(NC2CCNCC2)c2ccccc2n1,n,x,n,n,n[2.29 µM],n
